# Experimental data reported in PubChem BioAssay (NCATS).
# Results filed as inconclusive are left out. The source made the active and inactive calls. Calls follow the shape of the dose curve; as a rule, active = well fitted cell-killing curve with a large enough effect; inconclusive = small, poorly fitted or top-dose-only effect, or effect the other way; inactive = no such curve, though single readings can be large or run the other way.
# Assay: Viability qHTS for spleen associated tyrosine kinase inhibitor (SYKi) drug resistant MV4-11 cells (AID 1963824); also: nearly all actives have a fitted effect of over 35% in size
# Settings: SYKi-resistant MV4-11 viability, CellTiter-Glo, 72 h; series mostly up to 45 µM
# In short: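 SYK inhibitor-resistant MV4-11 AML cells, 500 per well, added to predispensed compounds and incubated 72 hr at 37 C, 5% CO2. Viability measured by CellTiter-Glo luminescence after 10 min at room temperature.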
# Potency is read from the fitted curve at half-maximal effect.
row,Structure (SMILES),Potency
1,CCC(C)/C=C(C)/C=C/C(=O)C1CCC(O)C(C)(O)C1=O (stereo not drawn),13 µM (active)
2,Cc1cnc(NC(=O)Nc2cc(Br)c(C)cc2OCC2CNCCO2)cn1 (stereo not drawn),0.82 µM (active)
3,C[C@@H]1O[C@@H](O[C@H]2[C@@H](OC(=O)[C@]34CCC(C)(C)CC3C3=CCC5[C@@]6(C)C[C@H](O)[C@H](O[C@@H]7O[C@H](CO)[C@@H](O)[C@H](O)[C@H]7O[C@@H]7OC[C@@H](O)[C@H](O)[C@H]7O)[C@@](C)(C(=O)O)C6CC[C@@]5(C)[C@]3(C)CC4)OC[C@H](O)[C@@H]2O)[C@H](O)[C@H](O)[C@H]1O[C@@H]1OC[C@@H](O)[C@H](O)[C@H]1O (stereo partly drawn),1.38 µM (active)
